Experimental findings from PubChem BioAssay (NCI) are described below.

Test systems include NCI-H23 lung; NCI-H226 lung; NCI-H322M lung; HOP-62 NSCLC; NCI-H460 lung; HOP-92 NSCLC; NCI-H522 lung; A549/ATCC NSCLC; 786-0 renal; COLO 205 colon; DU-145 prostate; K-562 leukemia; MALME-3M melanoma; MDA-MB-231 breast; SF-268 CNS; SF-295 CNS; SF-539 CNS; UACC-257 melanoma; M14 melanoma.
Test in all cases: NCI-60 one-dose screen, 48 h (100 = growth as untreated, 0 = no growth, -100 = all killed)
Conditions in all cases: 10 µM

This is part of a sample that, as a whole, favours compounds with a hit. Of some 83,000 tested, about 20% had one in any assay.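 Testing used 96-well plates and a 48-hour single-concentration exposure. Example: -40 means 40% of the starting cells died.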 Unmarked numbers belong to inactive results. Activity calls are given as the source filed them. The calls were made as follows: active = growth percent below 10; inactive = the rest.

In the case of `O=C1CCC(N2Cc3cc(CC(=O)Nc4ccc(N5CCCCC5)cc4)ccc3C2=O)C(=O)N1` (configuration not stated), the growth in the experiment with NCI-H23 lung is 93.8%; in the experiment on NCI-H226 lung, 16.3%; in the experiment with NCI-H322M lung, 56.6%; with HOP-62 NSCLC, 23.5%; with NCI-H460 lung it was 98.6%; in the experiment on HOP-92 NSCLC it was -5.24% (active). In addition, the growth with NCI-H522 lung was 65.3%; in the experiment on A549/ATCC NSCLC, 68.3%; with 786-0 renal, 42.5%; with COLO 205 colon it was 37.5%; with DU-145 prostate, 94.5%; with K-562 leukemia, 77.3%. For the same compound, the growth in the experiment on MALME-3M melanoma is -25.4% (active); in the experiment on MDA-MB-231 breast it was 7.12% (active); in the experiment with SF-268 CNS, 61.9%; in the experiment on SF-295 CNS it was 57.4%; in the experiment with SF-539 CNS, 65.6%; with UACC-257 melanoma it was 102%. Besides, in the experiment with M14 melanoma, the growth was 39.4%.
In the case of `COc1cc2c3c(n(CCCn4ccnc4)c(=O)c2cc1OC)-c1nc2c(cc1C3=O)OCO2`, the growth in the experiment with NCI-H23 lung is 20%; in the experiment with NCI-H226 lung, 30.3%; with NCI-H322M lung, 71.6%; in the experiment with HOP-62 NSCLC, 22.7%; with NCI-H460 lung, 8.7% (active); with HOP-92 NSCLC, 117%. The growth in the experiment on NCI-H522 lung was 40.4%; in the experiment with A549/ATCC NSCLC, 47.7%; in the experiment on 786-0 renal it was 12.1%; in the experiment on COLO 205 colon it was 34.2%; with DU-145 prostate, 13.4%; in the experiment on K-562 leukemia, 28.4%. Further, the growth in the experiment with MALME-3M melanoma is 59.9%; in the experiment with MDA-MB-231 breast, 84.1%; with SF-268 CNS it was 42.4%; in the experiment with SF-295 CNS, -7.74% (active); in the experiment with SF-539 CNS it was -10.1% (active); with UACC-257 melanoma, 66%. Also, the growth with M14 melanoma was 19.9%.
Regarding `CCOC(=O)CNC(=O)CN(Cc1ccccc1)C(=O)[C@@]1(C)CCC[C@]2(C)[C@H]3C[C@H]4C(C(C)C)=C[C@]3(CC[C@H]21)[C@@H]1C(=O)OC(=O)[C@@H]14`, the growth with NCI-H23 lung was 46.6%; in the experiment with NCI-H226 lung it was 71.3%; in the experiment with NCI-H322M lung, 106%; in the experiment on HOP-62 NSCLC, 82.8%; in the experiment on NCI-H460 lung, 61.1%; with HOP-92 NSCLC it was 74.6%. Further, the growth with NCI-H522 lung was 35.6%; in the experiment on A549/ATCC NSCLC, 53.9%; in the experiment with 786-0 renal it was 84.7%; in the experiment with COLO 205 colon it was 103%; with DU-145 prostate, 92.8%; in the experiment on K-562 leukemia, 24.9%. Moreover, the growth in the experiment on MALME-3M melanoma was 101%; in the experiment on MDA-MB-231 breast, 88.1%; in the experiment with SF-268 CNS, 92.7%; in the experiment on SF-295 CNS it was 48.6%; in the experiment with SF-539 CNS, 91.8%; in the experiment on UACC-257 melanoma, 89.5%. Further, in the experiment on M14 melanoma, the growth was 73.3%.
With `Cc1ccc2nc(-c3ccc(-c4nnc(SCC(=O)Nc5ccc(Br)cc5)o4)cc3)[nH]c2c1`, the growth in the experiment with NCI-H23 lung was 50.3%; in the experiment with NCI-H226 lung, 62.1%; with NCI-H322M lung, 80.7%; with HOP-62 NSCLC, 72.9%; in the experiment on NCI-H460 lung, 14.4%; with HOP-92 NSCLC, 91.9%. Further, the growth with NCI-H522 lung was 62.6%; in the experiment with A549/ATCC NSCLC, 89.5%; in the experiment with 786-0 renal, 84.6%; with COLO 205 colon, 87.3%; in the experiment with DU-145 prostate, 82.9%; in the experiment on K-562 leukemia, 7.89% (active). Besides, the growth with MALME-3M melanoma was 87.1%; with MDA-MB-231 breast, 77.9%; in the experiment with SF-268 CNS, 80.6%; in the experiment with SF-295 CNS, 63.8%; in the experiment with SF-539 CNS it was 68.3%; in the experiment with UACC-257 melanoma, 96.5%. In the experiment with M14 melanoma, the growth is 66.6%.
Turning to `Cc1noc2c(Cc3ccccc3)nn(CC(=O)N/N=C/c3ccc(Cl)cc3)c(=O)c12`, the growth in the experiment with NCI-H23 lung is 79.1%; with NCI-H226 lung, 14.5%; in the experiment with NCI-H322M lung, 96.3%; in the experiment with HOP-62 NSCLC it was 34.9%; in the experiment with NCI-H460 lung, 10.4%; in the experiment with HOP-92 NSCLC it was 9.05% (active). In addition, the growth is 83.9% in the experiment with NCI-H522 lung; 20.4% in the experiment with A549/ATCC NSCLC; -23.9% (active) in the experiment with 786-0 renal; 51.8% with COLO 205 colon; 68.9% in the experiment with DU-145 prostate; 93.7% in the experiment on K-562 leukemia. The growth with MALME-3M melanoma was 34.4%; in the experiment with MDA-MB-231 breast, 5.74% (active); in the experiment on SF-268 CNS, 59.8%; in the experiment on SF-295 CNS, 38.8%; in the experiment on SF-539 CNS, 67.7%; with UACC-257 melanoma it was 96%. Further, in the experiment on M14 melanoma, the growth was 94.4%.
As for `COc1ccc2[nH]cc(/C=N/Nc3cccc(Cl)n3)c2c1`, the growth in the experiment on NCI-H23 lung is 64.2%; with NCI-H226 lung, 48.4%; in the experiment on NCI-H322M lung, 71.2%; with HOP-62 NSCLC it was 59.3%; in the experiment on NCI-H460 lung it was 47.3%; in the experiment with HOP-92 NSCLC, 27%. The growth with NCI-H522 lung is 27.1%; with A549/ATCC NSCLC, 69.8%; in the experiment on 786-0 renal, 25.4%; in the experiment on COLO 205 colon it was 57.5%; in the experiment on DU-145 prostate, 64.4%; in the experiment with K-562 leukemia it was 19.9%. Further, the growth is 76.3% with MALME-3M melanoma; 3.25% (active) in the experiment on MDA-MB-231 breast; 32.8% with SF-268 CNS; 47.2% with SF-295 CNS; 26.8% with SF-539 CNS; 84.3% in the experiment with UACC-257 melanoma. Also, the growth in the experiment on M14 melanoma was 49.5%.
As for `COC(=O)C[C@](O)(CCCC(C)(C)O)C(=O)O[C@H]1C(OC)=C[C@@]23CCC(=O)N2CCc2cc4c(cc2[C@@H]13)OCO4`, the growth in the experiment on NCI-H23 lung is 101%; in the experiment with NCI-H226 lung, 79.4%; in the experiment with NCI-H322M lung, 112%; with HOP-62 NSCLC it was 93.1%; with NCI-H460 lung, 44.3%; in the experiment on HOP-92 NSCLC it was 116%. The growth is 78.4% in the experiment with NCI-H522 lung; 94.9% in the experiment on A549/ATCC NSCLC; 97.9% in the experiment on 786-0 renal; 118% in the experiment on COLO 205 colon; 103% with DU-145 prostate; 96.7% in the experiment on K-562 leukemia. Also, the growth is 81.5% with MALME-3M melanoma; 117% in the experiment on MDA-MB-231 breast; 101% with SF-268 CNS; 103% with SF-295 CNS; 93.3% in the experiment with SF-539 CNS; 109% in the experiment on UACC-257 melanoma. For the same compound, in the experiment on M14 melanoma, the growth is 102%.
Regarding `O=c1c2ccccc2nc(COc2ccccc2)n1/N=C/c1ccc(N2CCCC2)cc1`, the growth in the experiment on NCI-H23 lung was 85%; with NCI-H226 lung it was 105%; in the experiment with NCI-H322M lung, 91.2%; in the experiment on HOP-62 NSCLC, 108%; in the experiment with NCI-H460 lung, 105%; in the experiment with HOP-92 NSCLC it was 75.5%. Moreover, the growth in the experiment on NCI-H522 lung was 81.7%; with A549/ATCC NSCLC, 92.2%; in the experiment on 786-0 renal it was 92.8%; in the experiment with COLO 205 colon it was 142%; in the experiment on DU-145 prostate it was 94.7%; in the experiment on K-562 leukemia, 73.4%. Moreover, the growth with MALME-3M melanoma is 115%; in the experiment on MDA-MB-231 breast it was 89.2%; in the experiment with SF-268 CNS it was 115%; in the experiment on SF-295 CNS, 94.2%; in the experiment with SF-539 CNS it was 93.6%; in the experiment on UACC-257 melanoma it was 108%. In the experiment with M14 melanoma, the growth is 101%.
